KB-V1 cytotox – qHTS assay for MDR1-selective chemotherapeutics: Primary screen using the drug-selected MDR subline cells KB-V1; Potency, µM (highest dose often 46.1 µM), hits mostly cytotoxic; hit rate 3.4% among 400,000; KB-V1 MDR cells viability, CellTiter-Glo, 72 h; note: nearly all actives have a fitted effect of over 60% in size
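Luminescent ATP read-out (CellTiter-Glo, 10 min) measures survival of drug-selected KB-V1 MDR cells after 72 h, 37 degrees C compound exposure. Medium: phenol-red-free DMEM, 10% FBS. Values from fitted concentration-response curves.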
D3 antag – qHTS of D3 Dopamine Receptor Antagonist: qHTS | D3R cells, DiscoveRx beta-arrestin luminescence, antagonist mode; hits give low values | max response, negative = inhibition, % | hit rate 2.5% among 360,000 | AID 652054, 2013; in the data active = max response below about -50%; inconclusive = no clear call, values can overlap the other calls
Target sequence (P35462 whole entry, looked up): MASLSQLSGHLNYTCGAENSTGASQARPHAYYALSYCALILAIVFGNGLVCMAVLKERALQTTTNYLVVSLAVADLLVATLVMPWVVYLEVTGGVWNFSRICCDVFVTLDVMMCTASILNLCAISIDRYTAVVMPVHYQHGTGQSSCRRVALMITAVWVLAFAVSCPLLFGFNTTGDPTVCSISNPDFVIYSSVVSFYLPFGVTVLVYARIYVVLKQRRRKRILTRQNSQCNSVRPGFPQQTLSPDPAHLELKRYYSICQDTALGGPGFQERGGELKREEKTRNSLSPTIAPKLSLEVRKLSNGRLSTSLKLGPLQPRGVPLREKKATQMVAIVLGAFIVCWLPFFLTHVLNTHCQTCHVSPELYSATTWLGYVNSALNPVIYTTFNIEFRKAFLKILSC
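Cells plated overnight at 1500 cells/well, then exposed to library compounds with dopamine controls for 90 minutes at 37 degrees C. DiscoveRx reagent added for 30–60 minutes at room temperature; luminescence read, quantitative HTS format.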
SW480 rereplic – A quantitative high throughput screen for small molecules that induce DNA re-replication in SW480 colon adenocarcinoma cells; hit rate 1.8% among 340,000; SW480 DNA re-replication, Hoechst DNA content imaging, 48 h; Potency, µM (highest dose often 46.1 µM), hits mostly activators; note: nearly all actives have a fitted effect of over 55% in size
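Image-based read-out: total Hoechst fluorescence of nuclei (405 nm excitation, 500-530 nm emission), with hits raising the fraction of high-intensity nuclei. SW480 colon cells incubated 48 hr with compounds at 37 C.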
DRD3 agonist – qHTS of D3 Dopamine Receptor Agonist: qHTS; D(3) dopamine receptor (Homo sapiens), P35462; D3R DiscoveRx beta-arrestin cells, luminescence, 90 min; max activation, %; hit rate 0.58% among 410,000; in the data active = max activation above about 30%
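Agonist-mode cell screen: cells plated at 1500/well and incubated overnight at 37 °C, then exposed to library compounds for 90 min at 37 °C. Detection reagent was added for 30–60 min at room temperature, and luminescence was read.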
KB-3-1 tox – qHTS assay for MDR1-selective chemotherapeutics: Primary screen using the parental adenocarcinoma cell KB-3-1; KB-3-1 viability, CellTiter-Glo ATP luminescence, 72 h; Potency, µM (highest dose often 46.1 µM), usual class: cytotoxic; hit rate 1.4% among 400,000; note: nearly all actives have a fitted effect of over 60% in size
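Multi-concentration cytotoxicity screen in KB-3-1 cells grown in DMEM lacking phenol red with 10% FBS. After 72 h at 37 °C with compound, ATP-dependent luminescence was recorded.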
MCF10A rerep – A quantitative high throughput screen for small molecules that induce DNA re-replication in MCF 10a normal breast cells; MCF 10A DNA re-replication, Hoechst nuclear intensity, 48 h; Potency, µM (doses to about 46.1 µM), most hits filed as activators; hit rate 2.9% among 350,000; AID 624296, 2012; note: nearly all actives have a fitted effect of over 50% in size
Large screens that a line does not name were inactive. Only some compounds are listed: those with a hit (about 8.9% of all), similar ones and a draw of the others. Unless noted, calls come from the whole dose curve; as a rule, active = well fitted curve in the direction sought with a large enough effect; inconclusive = small, poorly fitted or top-dose-only effect, or another doubt; inactive = no such curve, though single readings can be large; an effect the other way counts as inactive or inconclusive.

CC1=C(c2ccc(C(C)C)cc2)S(=O)(=O)NC1=NCc1ccccc1C	none (no result: KB-V1 cytotox, D3 antag, SW480 rereplic, KB-3-1 tox, MCF10A rerep)
Cc1oc(-c2ccc(Cl)cc2)nc1Cn1c(=O)cc(C)c2c(C)nn(-c3cccc(F)c3)c21	none (no result: D3 antag, SW480 rereplic, MCF10A rerep)
CCOCCOC(=O)C1=C(C)Nc2ccc(C)cc2S1	KB-V1 cytotox 13µM
COc1ccnc(N2CCN(c3cccc(C(F)(F)F)c3)CC2)c1C#N	SW480 rereplic inconclusive, MCF10A rerep 21µM
COc1ccc(C)cc1NC(=O)C1CCN(S(=O)(=O)c2ccc3[nH]c(=O)oc3c2)CC1	none (no result: D3 antag, SW480 rereplic, MCF10A rerep)
Cc1ccc(N2C(=O)C(CC(=O)Nc3ccc(F)cc3)N(Cc3ccc4c(c3)OCO4)C2=O)cc1 (centres undefined)	none (no result: D3 antag, SW480 rereplic, MCF10A rerep)
Cc1cc2ccccc2n1-c1ccc(C(=O)N2CCC(C(=O)NCc3ccccc3Cl)CC2)s1	none (no result: D3 antag, SW480 rereplic, MCF10A rerep)
COc1ccc(C(=O)Oc2cc3c4c(c2)C(C)=CC(C)(C)N4C(=O)C3=O)cc1OC	none
COC(CN(C(=O)CCl)C(C(=O)NC1CCCCC1)c1ccc(C)cc1)OC (centres undefined)	KB-V1 cytotox inconclusive, SW480 rereplic 5.8µM, KB-3-1 tox inconclusive
Cc1ccc(NC(=O)Cn2cc(C=O)c3ccccc32)cc1	SW480 rereplic 14.6µM
FC(F)(F)c1ccc(/C=N/n2c(C3CCCCC3)n[nH]c2=S)cc1	MCF10A rerep 23µM
O=C(Nc1ccc(Oc2ccc(NC(=O)c3ccco3)c(NC(=O)c3ccco3)c2)cc1)c1ccco1	D3 antag -93
CC(c1ccccc1)C1C(C#N)=C(N)OC2=C1C(=O)CC(C)(C)C2 (centres undefined)	none
O=C(CCN1CCCCC1)Nc1cccc(Cl)c1	D3 antag inconclusive
COc1cccc(CNC(=O)C2CCC(CNS(=O)(=O)c3ccc(Br)s3)CC2)c1 (centres undefined)	none (no result: D3 antag, SW480 rereplic, MCF10A rerep)
CSc1nsc(/C=C/Nc2ccc(C)cc2)c1C#N	SW480 rereplic inconclusive, MCF10A rerep inconclusive
O=S(=O)(Nc1c(S(=O)(=O)c2ccccc2)c2nc3ccccc3nc2n1C1CCCCC1)c1ccccc1	D3 antag -70, MCF10A rerep 2.9µM
c1cncc(-c2nc(-c3ccco3)cs2)c1	D3 antag -63.1
COc1cc(C(=O)NS(=O)(=O)c2ccccc2C)ccc1Cc1cn(C)c2ccc(NC(=O)OC3CCCC3)cc12	MCF10A rerep 21µM (no result: KB-V1 cytotox, D3 antag, KB-3-1 tox)
Cc1ccc(CNC(C)c2ccccc2)cc1 (centres undefined)	D3 antag -54.9
C[C@@H]1CN([C@@H](C)CO)S(=O)(=O)c2ccc(Br)cc2O[C@H]1CN(C)C(=O)Nc1ccc2c(c1)OCO2	none (no result: SW480 rereplic, MCF10A rerep)
COC(=O)c1ccc(C(=O)OC)c(NC(=S)N2CC(C)CC(C)C2)c1 (centres undefined)	KB-V1 cytotox 15µM
Cc1ccc2nc(-c3ccc(NS(C)(=O)=O)cc3)cc(-c3ccccc3)c2c1	MCF10A rerep inconclusive
O=C1c2cccc3cccc(c23)C(=O)N1CC1CCN(S(=O)(=O)c2ccc(F)cc2)CC1	KB-V1 cytotox 9.2µM
COC(=O)[C@]12CCCCC=C1N(CCc1ccc(OC)c(OC)c1)C(=O)[C@H](CC(=O)NCc1cccc(C(F)(F)F)c1)C2	KB-V1 cytotox 15µM, KB-3-1 tox inconclusive (no result: SW480 rereplic, MCF10A rerep)
COC1=CC(=O)[C@@]2([C@@H]1O)[C@@H](Cl)C[C@]13C(OC)=C(OC)C(=O)C[C@]21CCN3C	none
COC(=O)Nc1ccc(S(=O)(=O)N2c3ccccc3CCC2C)cc1 (centres undefined)	KB-V1 cytotox 4.1µM, KB-3-1 tox 7.3µM
O=C(NC(=S)NCCO)c1sc2ccccc2c1Cl	D3 antag inconclusive
COCCNS(=O)(=O)c1ccc2c3c(cccc13)C(=O)N2C	none
CCOc1cc(C)c(S(=O)(=O)NC2CC(C)(C)NC(C)(C)C2)cc1C	none
Cc1ccc(N2C(=O)C3C(C2=O)C(C(=O)c2ccc(Cl)cc2)N2CCCC32)cc1 (centres undefined)	KB-V1 cytotox inconclusive
CC(=O)[C@@H]1CC[C@@H]2[C@@H]3C[C@H](C)C4=CC(=O)CC[C@@]4(C)[C@H]3[C@H](O)C[C@]21C	none (no result: KB-V1 cytotox, D3 antag, DRD3 agonist, KB-3-1 tox)
O=C(N/N=C/c1cccc(F)c1)c1c(O)c2ccccc2[nH]c1=O	KB-V1 cytotox inconclusive, KB-3-1 tox inconclusive
COc1ccc(C(=O)NCC(c2cccnc2)N2CCN(c3ccccc3)CC2)cc1OC (centres undefined)	KB-3-1 tox 5.2µM
CCn1ccnc1CNCc1ccc(OCC(O)CN(C)Cc2ccccc2)cc1 (centres undefined)	D3 antag -59.2
COc1ccc(C2CC(C(C)(C)C)=NN2c2ccc(S(N)(=O)=O)cc2)cc1 (centres undefined)	none
Cc1nn(-c2ccccc2)c2c1cc1c(=O)n(C)c(=O)nc-1n2-c1cccc(Cl)c1	none (no result: D3 antag, SW480 rereplic, MCF10A rerep)
Cc1cccc(C)c1OCC(O)CN1CCc2ccccc2C1 (centres undefined)	D3 antag -67
C[C@@]12C(=O)Nc3ccc(Br)cc3C(=O)N1[C@H]1c3cc(Cl)ccc3OC[C@@H]1[C@@H]2c1ccccc1	none
COc1ccc(-c2cc(C(=O)Nc3c(C)nn(Cc4ccc(Cl)cc4)c3C)no2)cc1	KB-V1 cytotox inconclusive, SW480 rereplic inconclusive, MCF10A rerep 16µM
OC(CSc1c(Cl)cccc1Cl)CN1CCN(c2ccccc2F)CC1 (centres undefined)	D3 antag -56, KB-3-1 tox inconclusive, MCF10A rerep inconclusive
O=C(c1ccc(Cn2c(=O)[nH]c3ccccc3c2=O)cc1)N1CCN(c2ccccc2)CC1	KB-V1 cytotox 20.6µM, KB-3-1 tox inconclusive
CC1(C)CC(NS(=O)(=O)c2ccc(F)cc2)CC(C)(C)N1	D3 antag -57.9
Clc1ccc(-c2nnc(-c3ccco3)o2)cc1	none

Screening results from PubChem BioAssay.
